Among the data in PubChem BioAssay AID652105 (National Center for Advancing Translational Sciences (NCATS), 2013) are max response values, retold here.

Hit rate of the full screen: of about 330,000 compounds, about 4,100 (1.2%) were called active. Roughly 2% stayed inconclusive and do not appear here. Shown is part of a subset that was picked to be rich in actives. Values without a mark were called inactive. The calls were made as follows: active = max response of -50% or lower; inconclusive = between -30% and -50%; inactive = -30% or higher.
% is scaled to controls: 0 for no effect and ±100 for the full control effect.

Phosphatidylinositol 5-phosphate 4-kinase type-2 alpha (Homo sapiens), sequence (P48426 whole entry, looked up): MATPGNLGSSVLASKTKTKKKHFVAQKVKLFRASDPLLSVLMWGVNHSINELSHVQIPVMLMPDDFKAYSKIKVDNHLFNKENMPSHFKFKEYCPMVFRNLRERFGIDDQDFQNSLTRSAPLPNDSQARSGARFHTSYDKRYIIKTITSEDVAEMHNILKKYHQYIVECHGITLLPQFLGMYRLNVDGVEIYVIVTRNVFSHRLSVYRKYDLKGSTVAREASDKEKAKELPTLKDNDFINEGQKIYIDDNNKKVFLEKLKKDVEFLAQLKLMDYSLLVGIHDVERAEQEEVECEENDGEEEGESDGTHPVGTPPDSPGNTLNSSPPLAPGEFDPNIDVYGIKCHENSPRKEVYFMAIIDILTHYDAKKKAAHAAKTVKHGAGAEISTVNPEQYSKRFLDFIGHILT

The target of the assay is Phosphatidylinositol 5-phosphate 4-kinase type-2 alpha (Homo sapiens) (UniProt P48426). The experiment in a line: qHTS for Inhibitors of phosphatidylinositol 5-phosphate 4-kinase (PI5P4K). Also: value at the top dose of about 77 µM. The note with it: PI5P4Kalpha enzyme, ADP-Glo luminescence, 60 min; active compounds read low. The gist of the method:
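Human PI5P4Kalpha with substrate in 0.038 M HEPES pH 7.4, 0.28 mM EGTA, 0.1% CHAPS, 5% DMSO; reaction started with 5 microM ATP (final), 60 min at room temperature. ADP formed read by ADP-Glo luminescence.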
`CCCCCCCCN1C(=O)[C@H](CC(=O)NCC23CC4CC(CC(C4)C2)C3)C[C@@]2(C(=O)OC)CCCCC=C12`: the max response was 8.08%. `CC1(C(=O)Nc2cccc(Oc3ccccc3)c2)CCN1Cc1ccccc1Cl` (centres undefined): the max response was 19%. To `CC1=NN(c2ccc(Cl)c(C(=O)O)c2)C(=O)/C1=C/c1ccc(-c2ccccc2[N+](=O)[O-])o1` belongs -9.29%. To `Cc1sc2nc(CSCC(=O)Nc3c(Cl)cccc3Cl)[nH]c(=O)c2c1C` belongs 1.38%; to `CCOC(=O)C(Sc1ncc(C#N)c(N)n1)C(C)C` (centres undefined), -50.3% (active). In the case of `O=C(c1ccc(C(F)(F)F)cc1)N1CCC(=O)N([C@H](COCc2ccccc2)Cc2ccccc2)CC1` it was 5.29%; in that of `CS(=O)(=O)c1ccc2nc(NC(=O)c3ccc(Cl)nc3)sc2c1`, -8.02%.

Consider `CC(=O)Nc1cccc(Nc2ccc(C#N)cc2)c1`, for which the max response was 1.81%. As for `CN(C(=O)CN1CCN(c2cc(-c3ccc(OCc4ccccc4)cc3)ncn2)CC1)c1ccccc1`, the max response was -25%. In the case of `CCCCCCN1CCN(C2CN(Cc3cn(CCCCCC)nn3)S(=O)(=O)C2)CC1` (centres undefined) it was -1.03%; in that of `N#Cc1c(-c2ccc(Cl)cc2)c2c([nH]c1=S)CCCC2`, -61.4% (active); in that of `O=C(CCc1ccc(O)cc1)NN=Cc1cc(Br)ccc1O`, -16.2%. As to `COC(=O)[C@@]12C[C@@H](CC(=O)NCc3cccc(C(F)(F)F)c3)C(=O)N(Cc3ccco3)C1=CCC(C)(C)C2`, the max response is -1.12%.

On to `CN1C2CCC1CC(NC(=O)c1ccc([N+](=O)[O-])cc1)C2` (centres undefined), for which the max response was 0.848%. Regarding `O=C(Cc1cccs1)Nc1nnc(SCc2ccc(F)cc2)s1`, the max response is 6.84%.

Take `Nc1c(NCCc2ccccc2)c2ccccc2oc1=O`: the max response was -0.531%. On to `CC(=O)N1c2ccc(S(=O)(=O)N(C)CC(=O)N(C)Cc3ccccc3)cc2CC1C` (centres undefined), for which the max response was -1.34%.

With `O=C(NCc1cccs1)c1ccc(Br)o1`, the max response is 4.81%. In the case of `CCc1nc2c(OCc3ccc(Cl)cc3Cl)cccn2c1N(C)C(=O)C(C)C` it was 2.81%; in that of `CC(=O)Nc1ccc(C=Cc2ccc([N+](=O)[O-])cc2)cc1`, -5.32%; in that of `CCCc1[nH]nc2c1C(C1CC=CCC1)C(C#N)=C(N)O2` (centres undefined), -60.2% (active). In the case of `O=CNc1cc(-c2ccc(C(=O)N3CCOCC3)cc2)cn2c(-c3ccc(F)cc3)cnc12` it was -15.7%; in that of `CCN(CC)c1ccc(C(=O)N/N=C/c2ccc(N3CCOCC3)cc2)cc1`, -1.97%. `CC(=O)c1ccc(Nc2nc(C(N)c3ccccc3Cl)cs2)cc1` (centres undefined): the max response is 1.57%.

On to `C[C@@H]1C[C@@H]2O[C@H]2/C=C\C=C\C(=O)Cc2c(Cl)c(O)cc(O)c2C(=O)O1`, for which the max response was -50.5% (active). On to `CCC(c1nnnn1Cc1ccco1)N(CCc1ccccc1)Cc1cc2ccc(OC)cc2[nH]c1=O` (centres undefined), for which the max response is -64.1% (active). In the case of `Cc1ccccc1-c1csc(C(O)c2cccc(Cl)c2)n1` (centres undefined) it was 23.5%; in that of `Cc1ccc(C(C[N+](=O)[O-])c2c(C)cc3ccccn23)cc1` (centres undefined), 3.11%; in that of `COc1ccc(-c2ccc(CN3C(CC(C)C)C(=O)N(Cc4cn(CC5CCCCC5)nn4)CCS3(=O)=O)cc2)cn1` (centres undefined), -0.614%. Regarding `Cc1ccc(C2=N/C(=C\c3ccc(OS(=O)(=O)c4ccc(C)cc4)cc3)C(=O)O2)cc1`, the max response was -1.18%. To `COc1ccc(NC(=O)c2cc(-c3cc(OC)c(OC)c(OC)c3)nc3ccccc23)c(OC)c1` belongs 2.36%; to `O=C1c2ccccc2C(=O)N1CCCCCCN1C(=O)c2ccccc2C1=O`, 1.45%. Take `CC1(C(=O)NS(=O)(=O)c2ccc(C#N)cc2)CCN1C(=O)CC1CCCC1` (centres undefined): the max response is 0.461%. For the compound `CC(OC(=O)CNC(=O)c1ccc(Cl)c([N+](=O)[O-])c1)C(=O)NCc1ccco1` (centres undefined), the max response is -12%. In the case of `COc1ccc(/C=C(/CC(=O)Nc2ccc(C)cc2)c2nc3ccccc3s2)cc1` it was -7.45%; in that of `O=S(=O)(c1ccc(NC(=S)NN=C(C2CC2)C2CC2)cc1)N1CCOCC1`, -67.5% (active); in that of `CCOC(=O)c1ccc2c(c1)nc(C)n2CC`, 0.903%. In the case of `O=[N+]([O-])c1ccc(C=NN=Cc2ccc([N+](=O)[O-])cc2)cc1` it was -4.59%; in that of `COc1ccc(/C=N/NC(=O)c2ccc3c(c2)OCCO3)c(OC)c1`, 3.95%. With `CCC(c1nnnn1Cc1ccco1)N(CCc1ccccc1)Cc1cc2cccc(C)c2[nH]c1=O` (centres undefined), the max response was -1.38%.

Consider `O=C(NC1CCCCC1)C(c1cc2ccccc2o1)n1c(=O)c(-c2ccco2)nc2ccccc21` (centres undefined), for which the max response is -75.5% (active). In the case of `O=C(Nc1ccc(N2CCOCC2)cc1)c1cccc2c(-c3ccc(F)c(F)c3)coc12` it was 5.02%. In the case of `C[C@H]1CN(c2ccc(Br)cc2)C(=O)[C@@H]1CC(=O)Nc1ccc(Br)cc1` it was -1.71%; in that of `COC(=O)[C@]12CCCCC=C1N(Cc1ccccc1)C(=O)[C@H](CC(=O)NCc1ccc(C)o1)C2`, -16.1%; in that of `COc1cc2ccccc2cc1C(=O)Nc1ccc(N2CCOCC2)cc1`, 5.82%. In the case of `Cc1ccc([C@H]2N[C@]3(CCCN(CC4CCCCC4)C3=O)[C@H]3C(=O)N(Cc4ccccc4)C(=O)[C@@H]23)cc1`, the max response is -7.84%. In the case of `O=C1/C(=C/c2ccc(F)cc2)SC(=S)N1NS(=O)(=O)c1ccccc1` it was -65.3% (active); in that of `CCCCCCn1c(=O)n2n(c1=O)C[C@]1(OC(=O)NCc3ccc(OC)c(OC)c3)CN(S(=O)(=O)c3ccc(C)cc3)C[C@]1(O)C2`, 3.29%. In the case of `CCC(=O)N1CCC(C)(C(=O)Nc2cc(OC)c(OC)c(OC)c2)C1` (centres undefined) it was 10.8%; in that of `OC(c1ccccc1)(c1ccccc1)C1CCN(CCCOc2ccccc2)CC1`, -3.47%. In the case of `CC(=O)c1cccc(-c2cnc3c(NC=O)cc(-c4ccc(N5CCN(C)CC5)cc4)cn23)c1`, the max response is -0.912%. In the case of `COc1ccc(C(C(=O)NCc2ccccc2)n2c(=O)c(-c3ccccc3)nc3ccccc32)cc1` (centres undefined) it was 7.1%. In the case of `COc1ccc(NC(=O)c2sc(=O)n(Cc3ccc(S(=O)(=O)N(C)C)cc3)c2C)cc1` it was -4.44%; in that of `O=C(Nc1ccc(OCCO)cc1)c1csc([C@H]2C[C@H](O)[C@@H](CO)O2)n1`, -3.56%. With `CC(C)c1ccc(Nc2nnc(SCC(=O)c3nnc(-c4ccccc4)o3)s2)cc1`, the max response was -79.1% (active). On to `Clc1ccccc1Nc1nc(NCc2cccs2)nc2ccsc12`, for which the max response was -4.54%. To `COc1ccc([C@H]2CC(=O)C[C@@H](CCn3cc(CC4CCCC4)nn3)O2)cc1` belongs 9.59%; to `O=C(N/N=C/c1ccc(Cl)cc1)c1nc2ccc([N+](=O)[O-])cc2c(=O)[nH]1`, -60.4% (active). For `CC(C)(C)C1C/C(=C/c2ccco2)C(=O)/C(=C/c2ccco2)C1` (centres undefined), the max response was -12.4%. For `Cc1ccc(N=C2NC(=O)/C(=C/C=C/c3ccco3)S2)cc1C`, the max response was -76.1% (active).

With `Cc1cccc(C)c1NC(=O)C(c1cccc2ccccc12)n1c(=O)c(-c2ccco2)nc2ccccc21` (centres undefined), the max response is -75.2% (active). In the case of `CCC(C(=O)NC(C)(C)C)n1c(-c2ccccc2)nc2ccccc21` (centres undefined) it was 1.82%.

On to `CCC1(C)Cc2c(sc3[nH]c(=S)n(Cc4ccccc4)c(=O)c23)CO1` (centres undefined), for which the max response was -15.7%. In the case of `N#Cc1c2c(c(-c3ccccc3)[nH]c1=O)CCCC2` it was -4.1%. In the case of `CC(C)NC(=O)NC(=O)COC(=O)c1ccc(NC(=O)CC#N)cc1` it was -8.69%; in that of `OC(c1ccc(F)cc1)c1ncc(-c2cccc(C(F)(F)F)c2)[nH]1` (centres undefined), 16.6%.

In the case of `Cc1ccc(NC2(C#N)C(=O)Nc3ccccc32)cc1` (centres undefined), the max response was -2.41%. With `COc1ccc(NC(=O)CSc2nc3ccccc3c(=O)n2C)cc1`, the max response was 0.885%.

For the compound `NC(=O)c1c(NC(=O)CSc2nnc(-c3ccco3)n2N)sc2c1CCCC2`, the max response was -79.7% (active).

With `COc1ccc(C(NC(=O)C2CCN(CCCc3ccccc3)CC2)c2cccs2)cc1` (centres undefined), the max response was -1.92%. Regarding `CCOc1ccc(-n2c(O)c(/C=N/c3ccnn3Cc3ccncc3)c3ccccc3c2=O)cc1`, the max response was 1.64%.

As for `CCC(C)CN1C(=O)CSCC1(C)C(=O)NCc1ccccc1` (centres undefined), the max response was -2.56%. `CCCOc1ccc(Cn2c(O)cc(=O)[nH]c2=O)cc1`: the max response is -26.6%. Turning to `CCOC(=O)/C(N=Nc1cc(C(=O)O)cc(C(=O)O)c1)=C(\O)CCl`, the max response is -52.4% (active). `COCCNC(=O)C1C(=O)Nc2ccccc2C(=O)N1c1ccc2c(c1)OCCO2` (centres undefined): the max response is 7.16%. In the case of `FC(F)(F)c1cccc(-c2nc3ccccc3n2C(c2ccccc2)c2nc3ccccc3[nH]2)c1` (centres undefined) it was -4.13%; in that of `N#CCC(=O)Nc1ccc(C(=O)OCC(=O)Nc2sc3c(c2C#N)CCCC3)cc1`, -64.2% (active).

As for `CN1CCN(c2ccc(NC(=O)c3cc(Cl)c4c(c3)OCCO4)cc2)CC1`, the max response was 3.06%.

`COc1cc(C=C(OC(C)=O)c2ccc3c(c2)OCO3)cc(OC)c1OC`: the max response was 3.06%. To `Cc1ccc(-c2ccc(CN3C(C)C(=O)N(Cc4cn(CCC5OCCCO5)nn4)CCS3(=O)=O)cc2)cc1` (centres undefined) belongs -1.32%; to `O=C1C(Cl)=C(Oc2ccccc2)C(=O)c2ccccc21`, -95.6% (active). To `Cc1nn(CC(=O)N/N=C/c2ccc(F)cc2)c(C)c1[N+](=O)[O-]` belongs -2.33%; to `Cc1ccc(S(=O)(=O)N2[C@@H](Cc3ccccc3)CO[C@H]2CC(=O)OCc2ccccc2)cc1`, 4.77%; to `O=C(Cc1c(F)cccc1Cl)Nc1ccc(-n2cnnn2)cc1`, 4.15%.
